Assays:
[1] = target: T1, Tyrosine-protein kinase receptor TYRO3 (Homo sapiens) (UniProt Q06418); conditions: at 1 µM
T1 sequence (whole entry): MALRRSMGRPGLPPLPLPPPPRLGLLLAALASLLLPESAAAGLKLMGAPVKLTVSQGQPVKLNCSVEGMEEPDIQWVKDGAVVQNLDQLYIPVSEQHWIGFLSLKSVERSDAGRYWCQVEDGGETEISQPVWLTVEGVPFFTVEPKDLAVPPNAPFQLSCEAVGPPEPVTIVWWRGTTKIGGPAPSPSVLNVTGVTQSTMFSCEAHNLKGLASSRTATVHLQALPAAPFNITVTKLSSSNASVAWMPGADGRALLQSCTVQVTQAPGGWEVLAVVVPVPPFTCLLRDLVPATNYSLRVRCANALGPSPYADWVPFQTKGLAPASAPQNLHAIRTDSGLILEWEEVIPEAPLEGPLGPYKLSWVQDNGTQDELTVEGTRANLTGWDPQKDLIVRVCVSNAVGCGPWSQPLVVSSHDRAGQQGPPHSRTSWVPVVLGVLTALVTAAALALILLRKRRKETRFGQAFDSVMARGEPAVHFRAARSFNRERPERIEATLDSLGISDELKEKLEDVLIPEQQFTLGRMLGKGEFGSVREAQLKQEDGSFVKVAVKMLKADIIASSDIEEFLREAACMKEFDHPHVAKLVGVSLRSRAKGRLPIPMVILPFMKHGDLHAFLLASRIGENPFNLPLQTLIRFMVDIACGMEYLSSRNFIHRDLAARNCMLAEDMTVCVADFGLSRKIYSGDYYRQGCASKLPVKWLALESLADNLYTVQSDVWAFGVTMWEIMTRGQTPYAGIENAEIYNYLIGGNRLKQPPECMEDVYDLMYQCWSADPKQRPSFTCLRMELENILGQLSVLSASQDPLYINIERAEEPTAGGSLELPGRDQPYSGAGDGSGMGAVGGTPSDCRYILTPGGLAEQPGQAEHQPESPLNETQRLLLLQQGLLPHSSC

[2] = target: Tyrosine-protein kinase Yes (Homo sapiens) (UniProt P07947); conditions: at 0.1 µM
[3] = target: Tyrosine-protein kinase Yes (Homo sapiens) (UniProt P07947); conditions: at 1 µM
[4] = target: T2, Tyrosine-protein kinase ZAP-70 (Homo sapiens) (UniProt P43403); conditions: at 0.1 µM
T2 sequence (whole entry): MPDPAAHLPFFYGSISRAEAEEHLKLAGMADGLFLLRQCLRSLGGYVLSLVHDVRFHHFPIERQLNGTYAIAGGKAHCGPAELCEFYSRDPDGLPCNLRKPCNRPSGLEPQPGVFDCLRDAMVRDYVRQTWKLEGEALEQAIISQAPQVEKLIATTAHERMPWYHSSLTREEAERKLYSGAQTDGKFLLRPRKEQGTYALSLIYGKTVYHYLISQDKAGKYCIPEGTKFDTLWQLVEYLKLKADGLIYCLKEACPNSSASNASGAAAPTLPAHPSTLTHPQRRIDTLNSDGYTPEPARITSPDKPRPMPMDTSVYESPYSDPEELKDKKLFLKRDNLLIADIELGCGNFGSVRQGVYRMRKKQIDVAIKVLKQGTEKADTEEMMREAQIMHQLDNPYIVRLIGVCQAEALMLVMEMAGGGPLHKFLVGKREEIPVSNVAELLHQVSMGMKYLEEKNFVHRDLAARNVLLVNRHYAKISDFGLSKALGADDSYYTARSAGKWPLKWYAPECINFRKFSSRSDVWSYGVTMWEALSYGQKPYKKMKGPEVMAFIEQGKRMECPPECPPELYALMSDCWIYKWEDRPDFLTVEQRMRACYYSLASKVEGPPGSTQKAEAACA

[5] = target: T2, Tyrosine-protein kinase ZAP-70 (Homo sapiens); conditions: at 1 µM
[6] = target: Serine/threonine-protein kinase B-raf (Homo sapiens) (UniProt P15056); conditions: at 0.1 µM
[7] = target: Serine/threonine-protein kinase B-raf (Homo sapiens) (UniProt P15056); conditions: at 1 µM
[8] = test system: Serine/threonine-protein kinase B-raf (Homo sapiens), P15056 [V600E]; conditions: at 0.1 µM
[9] = test system: Serine/threonine-protein kinase B-raf (Homo sapiens), P15056 [V600E]; conditions: at 1 µM
[10] = target: RAF proto-oncogene serine/threonine-protein kinase (Homo sapiens) (UniProt P04049); conditions: at 0.1 µM
[11] = target: RAF proto-oncogene serine/threonine-protein kinase (Homo sapiens) (UniProt P04049); conditions: at 1 µM
[12] = target: T3, Interleukin-1 receptor-associated kinase 4 (Homo sapiens) (UniProt Q9NWZ3); conditions: at 0.1 µM
T3 sequence (whole entry): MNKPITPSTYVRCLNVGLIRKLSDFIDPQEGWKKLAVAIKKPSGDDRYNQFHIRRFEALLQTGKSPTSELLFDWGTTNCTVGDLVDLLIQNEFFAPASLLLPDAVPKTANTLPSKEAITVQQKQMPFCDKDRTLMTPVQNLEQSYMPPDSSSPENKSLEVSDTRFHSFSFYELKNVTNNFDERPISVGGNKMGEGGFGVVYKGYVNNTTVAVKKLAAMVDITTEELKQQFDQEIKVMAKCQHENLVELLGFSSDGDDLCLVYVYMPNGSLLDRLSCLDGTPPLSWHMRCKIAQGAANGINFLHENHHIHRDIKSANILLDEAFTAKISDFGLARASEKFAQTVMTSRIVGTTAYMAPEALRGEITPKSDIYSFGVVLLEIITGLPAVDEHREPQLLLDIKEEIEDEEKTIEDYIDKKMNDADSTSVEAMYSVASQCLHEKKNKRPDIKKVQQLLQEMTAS

[13] = target: T3, Interleukin-1 receptor-associated kinase 4 (Homo sapiens); conditions: at 1 µM
[14] = target: Leucine-rich repeat serine/threonine-protein kinase 2 (Homo sapiens) (UniProt Q5S007); conditions: at 0.1 µM
[15] = target: Leucine-rich repeat serine/threonine-protein kinase 2 (Homo sapiens) (UniProt Q5S007); conditions: at 1 µM
[16] = test system: Leucine-rich repeat serine/threonine-protein kinase 2 (Homo sapiens), Q5S007 [G2019S]; conditions: at 0.1 µM
[17] = test system: Leucine-rich repeat serine/threonine-protein kinase 2 (Homo sapiens), Q5S007 [G2019S]; conditions: at 1 µM

Serine/threonine-protein kinase B-raf (Homo sapiens), P15056 [V600E], sequence (P15056 whole entry V600E): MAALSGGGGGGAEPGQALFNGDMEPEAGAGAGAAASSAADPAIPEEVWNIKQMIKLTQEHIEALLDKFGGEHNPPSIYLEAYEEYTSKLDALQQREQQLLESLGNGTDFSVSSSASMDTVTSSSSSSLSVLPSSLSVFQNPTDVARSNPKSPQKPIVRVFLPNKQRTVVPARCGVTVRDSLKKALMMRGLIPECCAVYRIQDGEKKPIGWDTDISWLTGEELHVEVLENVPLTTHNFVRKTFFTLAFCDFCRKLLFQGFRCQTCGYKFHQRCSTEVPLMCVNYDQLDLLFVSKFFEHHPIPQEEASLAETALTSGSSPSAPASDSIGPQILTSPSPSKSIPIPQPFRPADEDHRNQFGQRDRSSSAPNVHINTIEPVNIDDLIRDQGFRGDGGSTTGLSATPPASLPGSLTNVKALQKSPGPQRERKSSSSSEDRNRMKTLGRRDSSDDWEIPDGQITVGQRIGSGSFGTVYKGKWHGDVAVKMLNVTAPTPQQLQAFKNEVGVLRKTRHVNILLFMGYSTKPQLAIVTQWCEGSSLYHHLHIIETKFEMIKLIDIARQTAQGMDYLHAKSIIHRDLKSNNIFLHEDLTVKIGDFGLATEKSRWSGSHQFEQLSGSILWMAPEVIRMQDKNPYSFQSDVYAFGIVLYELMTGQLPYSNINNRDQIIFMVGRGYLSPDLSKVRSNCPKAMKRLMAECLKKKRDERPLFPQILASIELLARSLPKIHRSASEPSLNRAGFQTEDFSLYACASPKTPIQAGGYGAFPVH
Leucine-rich repeat serine/threonine-protein kinase 2 (Homo sapiens), Q5S007 [G2019S], sequence (Q5S007 whole entry G2019S): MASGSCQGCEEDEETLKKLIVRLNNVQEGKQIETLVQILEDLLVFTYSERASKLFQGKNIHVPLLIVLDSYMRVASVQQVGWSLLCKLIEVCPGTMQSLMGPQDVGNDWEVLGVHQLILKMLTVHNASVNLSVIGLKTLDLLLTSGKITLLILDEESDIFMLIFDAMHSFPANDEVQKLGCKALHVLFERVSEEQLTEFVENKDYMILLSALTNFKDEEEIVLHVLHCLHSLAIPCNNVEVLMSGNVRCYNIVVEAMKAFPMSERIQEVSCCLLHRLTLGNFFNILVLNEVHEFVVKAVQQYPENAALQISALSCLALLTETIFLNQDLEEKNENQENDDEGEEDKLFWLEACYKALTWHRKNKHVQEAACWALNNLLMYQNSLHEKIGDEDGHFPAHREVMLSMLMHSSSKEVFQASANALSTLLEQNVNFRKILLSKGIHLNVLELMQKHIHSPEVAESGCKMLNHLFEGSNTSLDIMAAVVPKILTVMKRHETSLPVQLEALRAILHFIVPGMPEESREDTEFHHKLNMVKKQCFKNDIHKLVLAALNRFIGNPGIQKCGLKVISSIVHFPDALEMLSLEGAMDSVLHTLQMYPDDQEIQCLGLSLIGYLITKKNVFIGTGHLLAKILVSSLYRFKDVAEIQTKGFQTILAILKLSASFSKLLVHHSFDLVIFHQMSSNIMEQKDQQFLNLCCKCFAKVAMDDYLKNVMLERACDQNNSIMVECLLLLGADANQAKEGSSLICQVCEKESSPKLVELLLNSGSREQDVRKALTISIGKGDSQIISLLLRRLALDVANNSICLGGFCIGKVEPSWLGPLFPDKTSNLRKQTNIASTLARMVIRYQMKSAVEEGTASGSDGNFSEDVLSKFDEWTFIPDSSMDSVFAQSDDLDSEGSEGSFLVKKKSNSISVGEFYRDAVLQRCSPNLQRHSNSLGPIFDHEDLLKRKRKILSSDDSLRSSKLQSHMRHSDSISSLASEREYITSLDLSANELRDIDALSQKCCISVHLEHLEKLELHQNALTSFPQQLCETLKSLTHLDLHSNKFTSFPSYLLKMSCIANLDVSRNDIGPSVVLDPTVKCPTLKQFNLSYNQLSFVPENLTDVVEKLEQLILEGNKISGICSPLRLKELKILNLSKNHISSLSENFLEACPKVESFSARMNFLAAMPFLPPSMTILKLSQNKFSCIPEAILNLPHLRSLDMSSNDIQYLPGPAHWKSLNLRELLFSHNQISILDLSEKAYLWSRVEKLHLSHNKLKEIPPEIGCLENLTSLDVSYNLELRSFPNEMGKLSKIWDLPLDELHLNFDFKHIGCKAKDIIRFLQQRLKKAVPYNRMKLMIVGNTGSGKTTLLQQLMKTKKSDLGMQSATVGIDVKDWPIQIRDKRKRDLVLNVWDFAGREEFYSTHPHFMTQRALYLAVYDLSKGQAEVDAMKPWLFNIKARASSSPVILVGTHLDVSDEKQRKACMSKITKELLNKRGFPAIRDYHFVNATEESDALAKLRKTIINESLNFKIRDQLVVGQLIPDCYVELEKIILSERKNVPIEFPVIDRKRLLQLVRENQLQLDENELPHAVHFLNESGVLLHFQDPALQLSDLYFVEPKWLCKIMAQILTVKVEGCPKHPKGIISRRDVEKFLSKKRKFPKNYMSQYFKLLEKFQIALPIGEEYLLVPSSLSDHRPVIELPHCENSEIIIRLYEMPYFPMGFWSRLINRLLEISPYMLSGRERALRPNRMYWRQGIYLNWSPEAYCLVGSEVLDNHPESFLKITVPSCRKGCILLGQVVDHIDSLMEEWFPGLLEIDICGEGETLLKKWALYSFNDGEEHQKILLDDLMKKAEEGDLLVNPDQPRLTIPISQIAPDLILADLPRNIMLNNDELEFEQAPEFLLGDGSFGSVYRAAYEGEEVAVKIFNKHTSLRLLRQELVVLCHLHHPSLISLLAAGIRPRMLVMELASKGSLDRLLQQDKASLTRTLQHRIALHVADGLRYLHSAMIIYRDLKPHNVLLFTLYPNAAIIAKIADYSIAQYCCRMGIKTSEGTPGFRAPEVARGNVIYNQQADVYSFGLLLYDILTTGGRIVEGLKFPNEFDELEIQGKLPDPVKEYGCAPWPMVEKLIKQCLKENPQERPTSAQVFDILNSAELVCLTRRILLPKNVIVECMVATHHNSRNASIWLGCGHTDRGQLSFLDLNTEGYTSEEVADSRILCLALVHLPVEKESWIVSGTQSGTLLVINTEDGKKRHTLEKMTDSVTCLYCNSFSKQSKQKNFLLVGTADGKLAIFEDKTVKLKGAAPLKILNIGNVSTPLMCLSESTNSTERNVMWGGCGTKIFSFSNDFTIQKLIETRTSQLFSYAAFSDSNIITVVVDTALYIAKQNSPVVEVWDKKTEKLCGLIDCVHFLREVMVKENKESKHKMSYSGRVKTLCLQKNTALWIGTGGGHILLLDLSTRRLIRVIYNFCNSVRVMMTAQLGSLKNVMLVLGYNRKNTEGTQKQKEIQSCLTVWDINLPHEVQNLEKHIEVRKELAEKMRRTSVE
Tyrosine-protein kinase Yes (Homo sapiens), sequence (P07947 2-543 limits assumed): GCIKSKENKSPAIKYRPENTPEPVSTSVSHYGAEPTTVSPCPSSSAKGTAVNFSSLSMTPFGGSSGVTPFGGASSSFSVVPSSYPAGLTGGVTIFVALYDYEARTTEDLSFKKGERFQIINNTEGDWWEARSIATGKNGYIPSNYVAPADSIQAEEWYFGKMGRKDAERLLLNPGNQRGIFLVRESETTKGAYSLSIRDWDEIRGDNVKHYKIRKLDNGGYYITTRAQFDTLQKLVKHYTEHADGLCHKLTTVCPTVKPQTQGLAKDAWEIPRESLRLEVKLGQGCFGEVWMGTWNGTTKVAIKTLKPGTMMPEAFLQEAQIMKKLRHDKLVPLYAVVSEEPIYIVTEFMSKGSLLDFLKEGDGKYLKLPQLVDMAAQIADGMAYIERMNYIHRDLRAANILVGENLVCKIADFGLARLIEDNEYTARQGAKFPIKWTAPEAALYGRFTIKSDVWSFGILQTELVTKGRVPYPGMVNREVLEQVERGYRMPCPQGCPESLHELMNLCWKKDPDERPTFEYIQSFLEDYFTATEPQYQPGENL
Serine/threonine-protein kinase B-raf (Homo sapiens), sequence (P15056 whole entry): as the sequence (P15056 whole entry V600E) above, with E600V counted along it
Leucine-rich repeat serine/threonine-protein kinase 2 (Homo sapiens), sequence (Q5S007 whole entry): as the sequence (Q5S007 whole entry G2019S) above, with S2019G counted along it
RAF proto-oncogene serine/threonine-protein kinase (Homo sapiens), sequence (P04049 whole entry): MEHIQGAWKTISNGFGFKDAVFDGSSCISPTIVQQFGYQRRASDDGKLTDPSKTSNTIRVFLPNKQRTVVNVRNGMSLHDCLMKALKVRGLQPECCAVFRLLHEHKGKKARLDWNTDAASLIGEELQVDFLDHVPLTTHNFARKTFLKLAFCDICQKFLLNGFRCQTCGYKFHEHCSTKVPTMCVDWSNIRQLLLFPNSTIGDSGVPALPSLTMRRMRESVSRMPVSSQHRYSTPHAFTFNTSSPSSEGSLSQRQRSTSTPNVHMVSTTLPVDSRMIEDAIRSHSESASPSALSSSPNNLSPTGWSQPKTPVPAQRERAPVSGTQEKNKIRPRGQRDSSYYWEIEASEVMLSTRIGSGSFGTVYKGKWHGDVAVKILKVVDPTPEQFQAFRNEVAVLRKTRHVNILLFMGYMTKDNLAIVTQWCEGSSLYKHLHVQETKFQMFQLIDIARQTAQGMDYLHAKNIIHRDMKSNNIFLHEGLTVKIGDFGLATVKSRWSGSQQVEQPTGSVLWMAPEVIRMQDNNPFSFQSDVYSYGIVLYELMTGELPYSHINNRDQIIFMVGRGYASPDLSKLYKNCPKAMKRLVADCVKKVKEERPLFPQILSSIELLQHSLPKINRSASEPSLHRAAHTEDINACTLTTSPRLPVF

SMILES | inhibition [1] [%] | inhibition [2] [%] | inhibition [3] [%] | inhibition [4] [%] | inhibition [5] [%] | inhibition [6] [%] | inhibition [7] [%] | inhibition [8] [%] | inhibition [9] [%] | inhibition [10] [%] | inhibition [11] [%] | inhibition [12] [%] | inhibition [13] [%] | inhibition [14] [%] | inhibition [15] [%] | inhibition [16] [%] | inhibition [17] [%]
COc1cc(C)c(N(C)C(=O)CN(C)C)cc1Nc1nc(Nc2cccc(F)c2C(N)=O)c2cc[nH]c2n1 | -0.84 | 0.04 | -3.38 | -1.25 | -6.34 | 1.62 | 3.95 | 2.25 | 3.53 | -0.36 | -0.93 | -1.54 | 1.55 | 20.4 | 18.8 | 45.5 | 57.7
COc1ccc2ncn(-c3cc(O[C@H](C)c4ccccc4Cl)c(C(N)=O)s3)c2c1 | 3.45 | 1.1 | 0.5 | -4.58 | 0.58 | 5.68 | 4.96 | 3.17 | 3.29 | 0.5 | 0.5 | 1.46 | 1.82 | -2.19 | 9.87 | 2.01 | 20.2
FC(F)(F)c1cccc(Nc2nccc(-c3cnn4nc(-c5ccccc5)ccc34)n2)c1 | 0.62 | 2.51 | 24.8 | 0.98 | 2.56 | 3.36 | 4.64 | 2.72 | 4.02 | -0.56 | -0.15 | 0.01 | 0.27 | 2 | -0.41 | 2.35 | 4.67
C/C(Nc1ccc(S(N)(=O)=O)cc1)=C1/C(=O)Nc2ccccc21 | 16.8 | -1.58 | 14.1 | -2.58 | 0.18 | -1.47 | 0.23 | -2.48 | -0.68 | -5.23 | -3.52 | 2.06 | 0.3 | 3.27 | 18.4 | 11.4 | 47.1
NC(=O)c1cc(-c2ccc(F)cc2)cc(-c2ccncc2)c1N | 3.84 | 3.3 | 8.03 | 3.36 | 4.08 | 6.39 | 7.79 | 7.49 | 7.36 | 0.54 | 8.69 | 2.99 | 1.61 | 0.64 | 0.67 | 0.41 | 0.77
CN(C)CCCNc1nccc(-c2c(-c3ccc(F)cc3)nn3cc(C(F)(F)F)ccc23)n1 | 1.35 | 0.79 | -0.45 | -2.33 | -4.78 | 2.11 | 2.24 | 2.52 | 2.19 | 3.17 | 0.11 | -2.77 | 1.66 | -2 | 1.95 | -0.33 | 2.73
O=C1Nc2ccccc2/C1=C/Nc1ccc(-n2cncn2)cc1 | 10.2 | 3.29 | 15.7 | 4.53 | 7.33 | 6.1 | 6.87 | 7.05 | 6.86 | 15.1 | 5.44 | 2.2 | 2.52 | 4.2 | 9.2 | 6.6 | 23.9

From ChEMBL document CHEMBL1961873, “Compounds: GSK PKIS; Assays: Nanosyn kinase panel” (2012)
